Rows were chosen to be rich in hits. Some 0.24% of all compounds tested hit in one or more screens of this group.
Bim-Bcl-W: inhibitors of Bim binding to Bcl-W, primary screen, biochemical, multiplexed, bead-based flow cytometry | Bcl-2-like protein 2 (Homo sapiens), Q92843 | Bim peptide-Bcl-W binding | inhibition, % at 10 µM | 0.02% of 190,000 active | AID 952, 2007;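 further: 0% = bound tracer without compound and 100% = peptide blocker; higher means less fluorescent Bim peptide bound to Bcl-W beads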
Bim-Bcl-XL: inhibitors of Bim-Bcl-XL binding, primary screen, biochemical, multiplexed, bead flow cytometry, human Bcl-XL; Bcl-2-like protein 1 (Homo sapiens), Q07817; Bim peptide-Bcl-XL binding, fluorescence; inhibition, % at 10 µM; 0.04% of 190,000 active
Target sequence (Q07817 whole entry, looked up): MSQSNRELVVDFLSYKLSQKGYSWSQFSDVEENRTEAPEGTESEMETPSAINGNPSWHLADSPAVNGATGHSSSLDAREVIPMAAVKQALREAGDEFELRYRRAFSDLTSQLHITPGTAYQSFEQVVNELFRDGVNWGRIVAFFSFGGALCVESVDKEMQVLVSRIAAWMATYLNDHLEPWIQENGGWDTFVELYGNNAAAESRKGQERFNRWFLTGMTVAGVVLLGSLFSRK
Bfl-1 Bim block: inhibitors of Bim binding to Bfl-1, primary screen, biochemical, multiplexed, bead-based flow cytometry. Bim-Bfl-1 binding inhibition. inhibition, % at 10 µM. 0.12% of 190,000 active. AID 1008, 2008;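 further: 0% = wells without compound plus tracer and 100% = blocker peptide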
Bim-Bcl-2: inhibitors of Bim-Bcl-2 binding, primary screen, biochemical, multiplexed, human Bcl-2 family | Apoptosis regulator Bcl-2 (Homo sapiens), P10415 | Bead-based flow cytometry, Bim peptide-Bcl-2 binding | inhibition, % at 10 µM | 0.06% of 190,000 active | AID 950, 2007; in the data active means inhibition above about 40%;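 further: 0% = no compound wells with probe peptide and 100% = reference peptide inhibitor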
Bim-Bcl-B: inhibitors of Bim-Bcl-B binding, primary screen, biochemical, multiplexed, human Bcl-2 family; Bcl-2-like protein 10 (Homo sapiens), Q9HD36; bead-based flow cytometry, Bim peptide-Bcl-B binding; 0.073% of 190,000 active; inhibition, % at 10 µM; AID 951, 2007;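 further: 0% = tracer peptide without compound and 100% = reference inhibitor peptide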
Target sequence (Q9HD36 whole entry, looked up): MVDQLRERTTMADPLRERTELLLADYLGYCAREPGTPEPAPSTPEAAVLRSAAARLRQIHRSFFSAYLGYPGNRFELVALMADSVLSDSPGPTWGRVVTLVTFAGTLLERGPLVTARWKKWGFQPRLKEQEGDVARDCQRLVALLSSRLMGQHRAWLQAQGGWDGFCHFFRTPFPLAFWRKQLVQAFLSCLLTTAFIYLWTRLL
PKD1 inh: inhibitors of human PKD1 kinase, biochemical, fluorescence polarization | Serine/threonine-protein kinase D1 (Homo sapiens), Q15139 | PKD1 kinase fluorescence polarization assay | 0.056% of 200,000 active | inhibition, % (test concentration not listed); in the data active means inhibition above about 50%
An asterisk follows results filed as active. Unless noted, no stated cut-off is given here; in the data, active means inhibition above about 40%.

`CCC1Oc2ccc(C)cc2N(CC(=O)NCC2COc3ccccc3O2)C1=O` (centres undefined) gave Bim-Bcl-W 1, Bim-Bcl-XL -3, Bfl-1 Bim block -10, Bim-Bcl-2 -7, Bim-Bcl-B -5 and PKD1 inh -15.
Screening Cc1ccc(C)c(NC(=O)COC(=O)CCCN=C2NS(=O)(=O)c3ccccc32)c1 returned Bim-Bcl-W 0, Bim-Bcl-XL 0, Bfl-1 Bim block -1, Bim-Bcl-2 3, Bim-Bcl-B 1 and PKD1 inh 0.
Screening CCn1c(C)nc2cc(C(=O)N/N=C/c3ccc(O)c(O)c3O)ccc21 returned Bim-Bcl-W 38, Bim-Bcl-XL 13, Bfl-1 Bim block 52*, Bim-Bcl-2 34, Bim-Bcl-B 9 and PKD1 inh 0.
For CCn1c(C)c(/C=N/Nc2nc3ccccc3s2)c2ccccc21 the results were Bim-Bcl-W 21, Bim-Bcl-XL 23, Bim-Bcl-2 87* and PKD1 inh -2.
Screening COc1ccc(N2CCN(C(=O)c3cc(=O)[nH]c4ccccc34)CC2)cc1 returned Bim-Bcl-W 1, Bim-Bcl-XL 8, Bfl-1 Bim block 58*, Bim-Bcl-2 80*, Bim-Bcl-B 74* and PKD1 inh 12.
Screening O=C(NCCc1ccccc1)c1ccc(=O)oc1 returned Bim-Bcl-W -2, Bim-Bcl-XL -1, Bfl-1 Bim block -2, Bim-Bcl-2 1, Bim-Bcl-B -1 and PKD1 inh 18.
`O=[N+]([O-])c1ccccc1Nc1c2ccccc2nc2ccccc12` gave Bim-Bcl-W 0, Bim-Bcl-XL 0, Bfl-1 Bim block -2, Bim-Bcl-2 0, Bim-Bcl-B -4 and PKD1 inh -3.
For COc1cc(C2Nc3cccc4cccc(c34)N2)ccc1OC(C)=O the results were Bim-Bcl-W 34, Bim-Bcl-XL 5, Bfl-1 Bim block 43*, Bim-Bcl-2 16, Bim-Bcl-B -1 and PKD1 inh 10.
Cc1cnnn1-c1ccc(C(=O)CCl)cc1 was read as Bim-Bcl-W 60*, Bim-Bcl-XL 33, Bfl-1 Bim block 60*, Bim-Bcl-2 36, Bim-Bcl-B 34 and PKD1 inh 3.
For CCCC1=[N+](CC)CCn2c(C)ccc21 the results were Bim-Bcl-W -1, Bim-Bcl-XL -4, Bfl-1 Bim block -8, Bim-Bcl-2 -12, Bim-Bcl-B -11 and PKD1 inh 10.
COc1ccc(OC)c(N=c2ssnc2Cl)c1 was read as Bim-Bcl-W 7, Bim-Bcl-XL 0, Bfl-1 Bim block 41*, Bim-Bcl-2 5, Bim-Bcl-B -15 and PKD1 inh -4.
For Nc1ccc(N2CCCCCC2)cc1 the results were Bim-Bcl-W 30, Bim-Bcl-XL 6, Bfl-1 Bim block 43*, Bim-Bcl-2 19, Bim-Bcl-B 10 and PKD1 inh -13.
For O=C(Nc1ccc2nc(-c3ccco3)c(-c3ccco3)nc2c1)N1CCCCCC1 the results were Bim-Bcl-W 35, Bim-Bcl-XL 19, Bfl-1 Bim block 54*, Bim-Bcl-2 31, Bim-Bcl-B 10 and PKD1 inh 3.
Nc1ccc(N2CCN(c3ccc(F)cc3)CC2)cc1 was read as Bim-Bcl-W 4, Bim-Bcl-XL 0, Bfl-1 Bim block 9, Bim-Bcl-2 5, Bim-Bcl-B -2 and PKD1 inh 8.
`Cc1ccc(C(C)C)c(OCc2nn(CC(=O)c3ccc(OC(F)F)cc3)c3[n+]2CCCCC3)c1` gave Bim-Bcl-W 0, Bim-Bcl-XL 2, Bfl-1 Bim block 7, Bim-Bcl-2 6, Bim-Bcl-B 2 and PKD1 inh -4.
For O=C(c1ccc(F)cc1)N1CCCCC(S(=O)(=O)c2ccccc2)C1=O (centres undefined) the results were Bim-Bcl-W -7, Bim-Bcl-XL -6, Bfl-1 Bim block -4, Bim-Bcl-2 -2, Bim-Bcl-B -12 and PKD1 inh -3.
N#CC1=C(N)N(c2ncn[nH]2)C2=C(C(=O)CCC2)C1c1ccccc1 (centres undefined) was read as Bim-Bcl-W -2, Bim-Bcl-XL -1, Bfl-1 Bim block -8, Bim-Bcl-2 -1, Bim-Bcl-B -9 and PKD1 inh -1.
